Measurements reported in PubChem BioAssay AID624304 (Sanford-Burnham Center for Chemical Genomics, 2012).
Hit rate of the full screen: of about 360,000 compounds, about 1,800 (0.5%) were called active.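 Rule for the calls: active = interference check ratio from 0.5 to 1.5 plus GFP to RFP signal ratio inhibition reaching or exceeding a fixed threshold (cut at about 30% in these data, passing the limit was not always enough); inactive = the rest.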 The list comes from a sample in which actives are over-represented; it also holds similar structures and randomly drawn compounds.

Assay: gst-4 reporter inhibition in live C. elegans – whole organism, uHTS, GFP/RFP fluorescence ratio, strain VP596, SKN-1 inhibitor project, primary screen (AID 624304)
Conditions: C. elegans VP596 Pgst-4::GFP/RFP ratio, acrylamide-induced, 24 h; at 21.8 µM; stronger effect = higher value

Row | SMILES | inhibition
1 | O=C(O)/C(=C/c1cccnc1)NC(=O)c1ccccc1 | 0.0898% (inactive)
2 | CC(=O)c1ccc(N2CCN(C(=O)c3ccc(Cl)c(S(=O)(=O)NC4CC4)c3)CC2)c(F)c1 | 14.2% (inactive)
3 | N#Cc1ccc(OCC(=O)Nc2nc(-c3ccccn3)cs2)cc1 | 0.752% (inactive)
4 | Cc1ccc(-c2nc(-c3ccncc3)no2)c(C)c1 | 37% (active)
5 | Fc1ccccc1OCCSc1nc2ccccc2o1 | 36.2% (active)
6 | N=c1c2c(-c3ccccc3)c(-c3ccccc3)n(Cc3ccccc3)c2ncn1CCCO | 36.6% (active)
7 | COc1ccc(-c2nc(CS(=O)CC(=O)NCc3cccnc3)c(C)o2)cc1OC (stereo not given) | 0.495% (inactive)
8 | Brc1ccc2nc(N3CCCC3)sc2c1 | 52% (active)
9 | Fc1c(F)c(C(F)(F)F)c(F)c(F)c1N1CCN(c2ccc3nnc(C(F)(F)F)n3n2)CC1 | -6.81% (inactive)
10 | CC(Oc1ccc(Cl)cc1Cl)C(=O)/C=C/N(C)C (stereo not given) | -7.74% (inactive)
11 | COC(=O)CNC(c1ccccc1Cl)c1cc(Br)ccc1NC(=O)CCN1CCOCC1 (stereo not given) | 35.2% (active)
12 | CCOc1ccc(CNC(=O)C2CC(=O)N(C3CCCC3)C2)cc1OC (stereo not given) | 8.98% (inactive)
13 | Cc1ccc(OCCNC(=O)CNC(=O)c2ccc(C)c(C)c2)cc1 | 5.58% (inactive)
14 | CCOC(=O)N1CCN(C(=O)c2ccc(CN(c3ccc(C)c(C)c3)S(C)(=O)=O)cc2)CC1 | 6.59% (inactive)
15 | Oc1ccc(N=Nc2nccs2)c(O)c1 | 40.3% (active)
16 | CCCC1C(=O)N2C(N(C)C)=Nc3ccc(C)cc3N2C1=O (stereo not given) | 11.9% (inactive)
17 | COc1ccc2oc(N)nc2c1 | 3.43% (inactive)
18 | CCOC(=O)/C=C/c1ccc(C(F)(F)F)cc1S(=O)(=O)NC(C)(C)C | 3.66% (inactive)
19 | CC(=O)Nc1cccc(OCC(=O)/C=C2\N(C)c3ccccc3C2(C)C)c1 | 45.5% (active)
20 | CC(C)(C)C(=O)CSc1nc2ccccc2o1 | -6.68% (inactive)
21 | O=C(CSc1nnc(-c2ccco2)o1)NCC(=O)c1ccccc1 | -0.628% (inactive)
22 | CCN(CC)c1ccc2oc(=O)c(C)nc2c1 | 40.8% (active)
23 | COc1ccc(C(C#N)(CC(=O)O)c2cnccn2)cc1OC (stereo not given) | 7.82% (inactive)
24 | COc1ccc(CNC(=O)c2ccc(Br)s2)cc1OC | -0.0485% (inactive)

Row | SMILES | inhibition
25 | Cc1cc(N)n(-c2ccc(S(=O)(=O)N3CCCC3)cc2[N+](=O)[O-])n1 | -11.2% (inactive)
26 | CN(C)/C=N/c1cc(=O)n(C)c(=O)n1CC1CC1 | 8.63% (inactive)
27 | CCC(=O)Nc1c(C)n[nH]c1C | -5.42% (inactive)
28 | COc1cc(OC)c(C(=O)NNC(=O)c2ccccc2-n2cccc2)cc1OC | -9.97% (inactive)
29 | Fc1ccc(COc2cccc(-c3n[nH]c(=S)o3)c2)cc1 | -1.11% (inactive)
30 | COc1ccc2nc(NC(=O)c3ccc(Br)s3)sc2c1 | 38.2% (active)
31 | CN1CCN(C(=O)c2ccc(NC(=O)c3ccc(Br)o3)cc2)CC1 | -9.6% (inactive)
32 | COC(=O)c1ccc2nc(-c3cccc(Br)c3)c(Cc3ccccc3C(F)(F)F)n2c1 | -9.35% (inactive)
33 | O=C(O)CCCN1C(=O)c2ccccc2Sc2ncccc21 | 45.5% (active)
34 | O=C(CSc1nnnn1-c1ccccc1)NCc1ccco1 | -15% (inactive)
35 | CC1CN/C(=C\C(=O)c2ccc(Br)cc2)C(=O)N1 (stereo not given) | 15.8% (inactive)
36 | O=C(NCc1cccnc1)c1nc(-c2cccs2)no1 | 7.29% (inactive)
37 | O=C(CCS(=O)(=O)c1cccc2nsnc12)N1CCN(c2ccccc2F)CC1 | 47.3% (active)
38 | COc1ccc(NC(=O)C2Cc3c(-c4cccc(NC(C)=O)c4)ccnc3O2)cc1OC (stereo not given) | 7.14% (inactive)
39 | OC(c1nnc(-c2ccccc2)o1)c1cccs1 (stereo not given) | -9.63% (inactive)
40 | Fc1ccc(-c2csc(-c3ccc(C4SCCS4)cc3)n2)cc1F | -2.79% (inactive)
41 | COCCNC(=O)c1ccc(-n2c(SCc3cccnc3)nc3ccccc3c2=O)cc1 | 7.94% (inactive)
42 | c1csc(-c2nc(-c3ccncc3)no2)c1 | 47.4% (active)
43 | Cc1cc(C)c2nc(-c3cccnc3)cc(C(=O)Nc3ccc(S(=O)(=O)Nc4onc(C)c4C)cc3)c2c1 | 0.27% (inactive)
44 | CCN(CC)S(=O)(=O)c1ccc(N(C)Cc2cccc(OC)c2OC)nc1 | 13.3% (inactive)
45 | O=C(c1ccc(Cl)cc1)n1cnc2ccccc21 | 11.4% (inactive)
46 | CC1(C)NC(=O)N(CCCCSc2ccc(Cl)cc2)C1=O | 4.13% (inactive)
47 | Cc1[nH]c(C)c(S(=O)(=O)N2CCN(c3cccc(C(F)(F)F)c3)CC2)c1C(=O)N1CCCC1 | 16.8% (inactive)
48 | CCc1ccc2oc(-c3ccc(N)cc3)nc2c1 | 39.8% (active)

Row | SMILES | inhibition
49 | Cc1cccc(C(=O)N[C@H](C(=O)NCc2cccs2)C(C)C)c1 | 1.58% (inactive)
50 | COc1ccccc1Cn1c(C)nnc1-c1cnn(C)c1N | 10.4% (inactive)
51 | OC(c1ccc(Cl)c(F)c1)c1ncc(-c2ccccc2Cl)[nH]1 (stereo not given) | 20.6% (inactive)
52 | CCOc1cc2[nH]c(=S)n(CCN3CCCCC3C)c(=O)c2cc1OCC (stereo not given) | -6.45% (inactive)
53 | CCc1ccc2c(c1)C1(NN=C(c3ccccc3)S1)C(=O)N2 (stereo not given) | 4.61% (inactive)
54 | Cc1cc(C)cc(N(CC(=O)Nc2c(C)n(C)n(-c3ccccc3)c2=O)S(C)(=O)=O)c1 | -7.93% (inactive)
55 | COc1cccc(NC(=S)C(C#N)=C2N(C)c3ccccc3N2C)c1 | -3.75% (inactive)
56 | C/C(=N\NC(=O)OC(C)(C)C)c1ccc[nH]1 | 10.7% (inactive)
57 | CCc1ccc(OCC(=O)OCC(=O)c2c(N)n(C)c(=O)n(C)c2=O)cc1 | -10% (inactive)
58 | CCOC(=O)c1cc(C)nc(S(C)(=O)=O)c1C#N | 13.5% (inactive)
59 | NC1=CC(=O)C(=O)c2cccnc21 | 18.3% (inactive)
60 | O=C(/C=C/c1ccco1)NC(=S)N1CCCCC1 | 11.9% (inactive)
61 | CCCCNC(=O)C1(O)c2ccccc2NC(=O)N1c1ccc(Cl)cc1 (stereo not given) | 19.1% (inactive)
62 | O=C(CCc1ccc(S(=O)(=O)NC2CCCCC2)cc1)NCc1ccccc1 | 3.92% (inactive)
63 | CC1(C(=O)NS(=O)(=O)c2ccccc2)CCN1C(=O)Cc1ccc(-c2ccccc2)cc1 (stereo not given) | 14.5% (inactive)
64 | O=C(c1ccc(=O)oc1)N1CCC(C(O)(c2ccccc2)c2ccccc2)CC1 | 22.9% (inactive)
65 | CC1CCN(c2ccc([N+](=O)[O-])c(SCCO)c2)CC1 | 13.8% (inactive)
66 | COC(=O)[C@]1(Cc2ccccc2)N[C@H](CN(C)S(=O)(=O)c2ccc(OC(F)(F)F)cc2)[C@@H]2C(=O)N(C)C(=O)[C@@H]21 | 3.7% (inactive)
67 | Fc1cccc(Cl)c1COc1ccc(-c2nnco2)cc1 | 23.1% (inactive)
68 | COc1ccc(Cc2nnc(NC(=O)c3cc(OC)c(OC)c(OC)c3)s2)cc1OC | -13.7% (inactive)
69 | Cc1ccoc1C(=O)Nc1cccc(Oc2ccccc2)c1 | -23.9% (inactive)
70 | CC1CN(c2cc(=O)n(-c3cccc(Br)c3)c(=O)[nH]2)CC(C)O1 (stereo not given) | 5.49% (inactive)
71 | CC/C(=C\c1ccc(Cl)cc1)c1ccncc1 | 57.3% (active)
72 | O=C(COC(=O)/C=C/c1cccs1)NC1CCCCC1 | 4.24% (inactive)

Row | SMILES | inhibition
73 | CCOc1cc2[nH]c(=S)n(CCCN3CCCC3=O)c(=O)c2cc1OCC | -28.4% (inactive)
74 | Cc1cc(C)c2c(-n3cccc3)c(NC(=O)OCc3ccccc3)sc2n1 | 39.1% (active)
75 | Cn1nc(C(C)(C)C)c([N+](=O)[O-])c1C(N)=O | 11.7% (inactive)
76 | Cn1c(=NC(=O)c2ccco2)sc2cccc(F)c21 | 7.91% (inactive)
77 | O=C(NC(=S)Nc1cccc2c(O)cccc12)c1cccc(Br)c1 | 41.4% (active)
78 | COc1ccc(S(=O)(=O)NCc2cccnc2)cc1NC(=O)c1ccc(C)cc1 | 22.1% (inactive)
79 | CCC(C(=O)NCc1ccccc1)n1c(Cc2cc(F)cc(F)c2)nc2ccccc21 (stereo not given) | -5.9% (inactive)
80 | CCCn1c(N)c(C(=O)CSc2nnc3n2CCCCC3)c(=O)[nH]c1=O | 9.24% (inactive)
81 | Cc1cccc(CN2CCN(Cc3cnn(-c4ccccc4F)c3)CC2CCO)n1 (stereo not given) | -14.6% (inactive)
82 | CCOC(=O)[C@]12CCCC=C1N(CCC1=CCCCC1)C(=O)[C@H](CC(=O)N1CCOCC1)C2 | 6.43% (inactive)
83 | OCC(CO)(CO)NCc1ccc(-c2ccccc2)cc1 | 5.37% (inactive)
84 | CSc1nnc(CNC(=O)c2ccccc2)n1-c1ccc(F)cc1 | -6.87% (inactive)
85 | C/C(N)=C(/C#N)C(=O)COC(=O)c1cc(-c2ccc(C)cc2)nc2ccccc12 | -3.83% (inactive)
86 | Cc1cccc(C(=O)Nc2ccc(C(=O)/C=C/c3cccs3)cc2)c1 | 46.6% (active)
87 | O=Cc1c(NCCCN2CCCC2=O)c2ccccc2[nH]c1=O | 19.6% (inactive)
88 | CC(O)c1nc2c(c(=O)n(C)c(=O)n2C)n1C (stereo not given) | 1.19% (inactive)
89 | Cc1cc(C(C)(C)C)oc1C(=O)N(CC(=O)NC1CCCC1)Cc1ccc(Cl)cc1 | 6.57% (inactive)
90 | C=C(C)c1cccc(C(C)(C)NC(=O)NCCN(CC)CC)c1 | -10.6% (inactive)
91 | Cc1cc(C)c2cc(C#N)c(N3CCNCC3)nc2c1 | 5.2% (inactive)
92 | CC(C)C(=O)Nc1c(C(=O)c2ccc(F)cc2)oc2ccccc12 | 19.7% (inactive)
93 | COc1ccc(C(=O)NC(=S)Nc2ccccc2N2CCN(S(C)(=O)=O)CC2)cc1OC | 41% (active)
94 | CSCCNCc1cn(-c2ccc(F)cc2F)nc1-c1ccccc1C | -14.2% (inactive)
95 | CCCCN1C[C@H](c2ccc(Br)cc2)[C@@H](CC(=O)Nc2ccc(Br)cc2)C1=O | 46.8% (active)
